Screens as filed in PubChem.
Rows were chosen to be rich in hits. Some 4.2% of all compounds tested hit in one or more screens of this group.
PfHsp90 set2 = reduces growth (ATP signal) of yeast expressing P. falciparum Hsp90. S. cerevisiae expressing PfHsp90, BacTiter-Glo ATP, 48 h; yeast lacking PDR1 and PDR3 efflux regulators. inhibition, % at 9.4 µM. actives 0.32% (n = 310,000). AID 504621;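 active = every replicate shows inhibition above about 80%, whatever the replicate mean, limit read from the data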;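 also: 0% = DMSO neutral controls and 100% = 20 µM radicicol positive controls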
tim10-1 inh = inhibits growth of tim10-1 mutant yeast | S. cerevisiae tim10-1 ts strain growth, BacTiter-Glo, 24 h | inhibition, % at 20 µM | actives 2.2% (n = 330,000);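 active = inhibition of at least 40%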;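 also: mutant grown at 25 °C; 0% = DMSO wells with yeast and 100% = wells holding no yeast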
tim23-1 inh = growth inhibitors of tim23-1 mutant yeast; inhibition, % at 20 µM; S. cerevisiae tim23-1 growth, BacTiter-Glo luminescence, 24 h; actives 1.3% (n = 330,000); AID 463212;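 active = growth inhibition of the mutant yeast at or above 50%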;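 also: temperature-sensitive mutant grown at 25 °C; plate controls were DMSO-treated mutant yeast for no effect and medium wells lacking yeast for full effect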
NALP1 inh = NALP1 inhibition; actives 0.61% (n = 280,000); AID 2071; S. cerevisiae NALP1/ASC/caspase-1 growth, X-gal OD620, 72 h; inhibition, % at 10 µM; in the data active = inhibition mostly above about 24%, no sharp cut-off; inactive = mostly below about 32%
NALP3 yeast inh = inhibitors of NALP3 inflammasome in yeast; inhibition, % at 10 µM; actives 0.39% (n = 330,000); Yeast reconstituted NLRP3/ASC/caspase-1, beta-gal luminescence, 24 h; AID 2825;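 active = inhibition of 50% or more; inactive = inhibition below 50%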;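 also: plate controls were induced DMSO wells for no effect and uninduced yeast grown without galactose for full effect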
TIM10 inh = inhibits growth of TIM10 yeast strain | inhibition, % at 10 µM | AID 463195 | S. cerevisiae TIM10 strain growth, BacTiter-Glo luminescence, 24 h | actives 1.4% (n = 330,000);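 active = inhibition of 40% or more at the single tested concentration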;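 also: wild-type TIM10 isogenic control strain grown at permissive 25 °C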
* = called active by the depositor; · = no result given; + = active, no number; ! = not active in a repeat.

SMILES	PfHsp90 set2	tim10-1 inh	tim23-1 inh	NALP1 inh	NALP3 yeast inh	TIM10 inh
Cc1cc(C)nc(/N=C(\N)Nc2ccc(OCCC(C)C)cc2)n1	-3.7	-87.9	-79.8	32.8*	-1.5	-10.5
Cc1ccc(CNC(=O)c2csc3c2CCCCC3)cc1	·	5.2	-28.5	43.0*	-0.1	1.3
Cc1cc(NC(=O)CSCc2nc(-c3cccc(F)c3)oc2C)no1	2.1	27.0	18.3	39.5*	17.8	-7.5
Cc1cccc(OCC(=O)O/N=C(\N)c2ccc(Br)cc2)c1	-6.5	3.3	16.0	·	22.2	-10.3
O=C(O)c1cc(S(=O)(=O)NCC2COc3ccccc3O2)ccc1Cl (stereo not given)	-18.5	-20.2	-8.8	·	6.8	5.6
CC(NNC(=S)N1CCN(c2ccccn2)CC1)c1nccc2ccccc12 (stereo not given)	121.4*	·	·	·	·	·
Cc1ccc(S(=O)(=O)N2CCOCC2)cc1C(=O)NCC1CCCCC1	-9.3	11.9	11.6	·	15.1	8.3
CC(=O)NC(Cc1ccc(F)c(F)c1)C(=O)NC1CCN(C(=O)c2ccc(Cl)cc2)CC1 (stereo not given)	15.5	17.6	9.4	31.8*	2.3	-1.6
CCOc1cc(-c2nc(-c3ccc(C)nc3OC)no2)cc(OCC)c1OCC	11.9	·	·	27.2*	·	·
COC(=O)c1scc(C)c1N/N=C(\C)c1ccc(F)cc1	-23.9	2.7	-1.2	41.5*	6.4	5.9
O=c1oc2ccc(Cl)cc2cc1-c1nnc(Nc2cccc(C(F)(F)F)c2)s1	-10.4	8.6	13.8	36.7	9.5	4.9
C=CCOn1c(=O)c(-c2cc3ccccc3o2)[n+]([O-])c2ccccc21	7.0	18.6	27.8	28.3*	20.0	18.4
COc1cccc(NC(=O)N2CCN(c3nc(-c4cccc(OC)c4)cs3)CC2)c1	13.8	7.8	32.3	·	23.6	23.7
O=C(Oc1ccc(Br)cc1C(=S)N1CCCC1)c1ccccc1Cl	6.3	22.2	30.8	5.4	-5.8	26.2
Cc1ccccc1N1C(=O)CC(c2c[nH]c3ccccc23)C1=O (stereo not given)	-6.3	0.2	11.4	23.1*	10.0	7.9
O=[N+]([O-])c1ccc(NC(c2ccccc2)c2ccc3cccnc3c2O)cc1 (stereo not given)	112.5*	·	·	·	·	·
Clc1ccc(-c2nnc3sc(-c4ccc(Br)o4)nn23)c(Cl)c1	5.7	-2.9	-4.9	-11.3	18.9	1.4
CCOC(=O)C1=C(COC(=O)[C@@H]2CCCN2S(=O)(=O)c2ccc(C)cc2)NC(=O)NC1C (stereo not given in full)	2.0	9.3	-3.8	1.3	6.1	9.7
CCc1nc2ccccc2n1CC1CC1(Cl)Cl (stereo not given)	-17.5	8.3	7.1	37.2*	-16.6	-29.1
Cc1ccc(C(=O)C(SC(C)(C)C)n2cncn2)cc1 (stereo not given)	82.5*	-106.8	-301.6	3.8	23.7	-8.3
CN(C)CCCN(C(=O)c1cc(-c2cccs2)nc2ccccc12)c1nc2c(F)cccc2s1	24.8	37.0	-2.8	21.5	27.2	30.3
CCCCCCCCCCOC(=O)Cn1c(COc2ccc(OC)cc2)[n+](C)c2ccccc21	108.0*!	29.8	26.0	21.9	15.3	32.6
COc1ccc2nc(NC3=NCCC3)sc2c1	-11.8	9.0	11.5	6.4	32.4	17.5
COc1ccc2c(c1)[C@H]1[C@H](CO2)[C@H](c2ccccc2)[C@]2(C)C(=O)Nc3ccc(Br)cc3C(=O)N12	+	18.9	42.0	·	13.1	34.4
O=C1C(Cc2ccccc2)Nc2ncnc(N3CCN(c4ccccc4)CC3)c2N1Cc1ccc(Br)cc1 (stereo not given)	1.0	14.4	27.4	·	17.6	17.4
SMILES	PfHsp90 set2	tim10-1 inh	tim23-1 inh	NALP1 inh	NALP3 yeast inh	TIM10 inh
COc1cc(NC(=O)c2sc(C)nc2C)c(OC)cc1NC(=O)c1ccccc1	-21.0	2.0	21.9	34.5	19.4	16.7
O=C(Cn1c(=O)oc2ccccc21)NCCc1ccccc1Cl	·	3.3	-18.2	42.3*	-0.5	-13.4
CC(C(=O)N1CCCCC1)N(C)CC(=O)Nc1cccc(F)c1 (stereo not given)	·	2.2	3.4	·	4.3	7.7
COc1ccc(C(=O)Nc2ccccc2C(=O)Nc2cccc(C)n2)cc1	-11.9	29.0	31.2	5.0	20.5	25.0
Cc1cc(C)cc(N(C(=O)c2csnn2)C(C(=O)NC(C)(C)C)c2cccnc2)c1 (stereo not given)	1.8	-2.0	-1.9	23.1*	0.4	7.4
C=CCNc1nc(Nc2cc(Cl)ccc2OC)nc(OC)n1	-2.9	16.3	0.1	24.6*	19.3	-0.2
CCOC(=O)c1sc(NC(=O)c2ccc(Br)o2)cc1C	16.5	-12.8	15.4	17.6	16.8	6.4
CCOC(=O)N1CCC2(CC1)C(C#N)=C(N)Oc1n[nH]c(C)c12	2.1	3.3	3.3	32.1	9.5	-2.6
CC(C)=C[C@@H]1C[C@H](C)[C@H]2CC[C@H](C)c3c(O[C@@H]4O[C@@H](C)[C@@H](O)[C@@H](O)[C@@H]4O)c(O)c(C)c1c32	104.9*	25.0	16.5	·	10.9	-4.5
C[C@H]1CCC(=O)N([C@H](CSc2ccc(Br)cc2)Cc2ccccc2)CC1	6.2	14.2	25.1	·	25.8	1.9
COc1cc(NC(=O)Cc2ccc(Cl)cc2)ccc1NC(=O)c1ccco1	-3.7	16.9	14.3	37.7*	15.0	16.4
CCC(CC)C(=O)OCC(=O)NC12CC3CC(CC(C3)C1)C2	·	30.1	28.9	24.8	6.4	26.0
O=C1C2CCCN2C(c2ccc(F)c(F)c2)N1c1cccc(Cl)c1 (stereo not given)	19.6	6.8	10.4	43.7*	-3.2	-3.3
CCOC(=O)c1ccccc1NS(=O)(=O)c1ccc(OCC)cc1	10.4	28.1	24.1	30.4*	27.2	6.3
C[C@@]12C(=O)Nc3ccc(F)cc3C(=O)N1[C@H]1c3ccccc3OC[C@@H]1[C@@H]2c1ccccc1	+	-2.8	45.7	·	0.9	-1.3
Cc1ccnc(NC2CCCCC2)c1	-8.4	5.2	2.5	21.0*	16.4	4.9
CCC(=O)NC(c1ccccc1Cl)c1c(O)ccc2ccccc12 (stereo not given)	7.2	1.8	21.4	21.5	13.6	0.8
S=c1[nH]nc(COc2ccccc2)n1C1CCCCC1	20.6	5.2	38.4	5.3	14.7	7.6
O=C(NCCc1ccc(F)cc1)C(=O)Nc1cc2c3c(c1)CC(=O)N3CCC2	·	20.6	7.5	·	5.2	5.9
O=C(N[C@@H](Cc1ccccc1)C(=O)NC1CCCCCC1)c1ccco1	20.5	34.6	21.3	40.9*	14.1	5.4
CC(C)CCNC(=O)C(NS(=O)(=O)c1ccc2c(c1)c(=O)n(C)c(=O)n2C)c1ccccc1 (stereo not given)	5.9	-1.6	-7.4	44.0*	-0.4	-10.6
COc1ccc2c(c1)OC[C@H]1[C@H]2N2C(=O)c3cc(Br)ccc3NC(=O)[C@@]2(C)[C@H]1c1ccccc1	102.3*	35.7	46.5	·	12.0	8.2
